The target in one test is Albumin (Bos taurus) (UniProt P02769). Briefly: compounds binding labelled BSA control protein – biochemical, small-molecule microarray, Alexa647 label, 635/667 nm fluorescence, artefact control for SMM control protein annotation, profiling panel (AID 1118).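 Note: score merges 667 nm emission intensity and signal-to-noise per printed compound spot.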 Particulars: BSA-A647 binding, fluorescence 635 nm, higher = more signal.
Test [1] in a line: probe aXIP binding to arrayed compounds – biochemical, NeuroSMM set, 635/667 nm fluorescence, primary screen (AID 1119).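 Note: probe is the protein aXip251-270 applied at 1 µg/mL to compound-printed slides; binding of probe to printed compounds measured as 667 nm fluorescence plus signal to noise.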 Particulars: small-molecule microarray, higher = more signal, called active from +8 up or from −8 down.
A short description of test [2]: probe aNOTCH3 binding on compound microarray – biochemical, small-molecule microarray, 635/667 nm fluorescence, primary screen (AID 1120).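 Note: probe is a biotin-tagged antibody raised against NOTCH3 rather than NOTCH3 protein; score merges spot fluorescence near 667 nm with spot signal to noise.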 Particulars: higher = more signal.
Test [3] in a line: probe aNOTCH2 binding on compound microarray – biochemical, small-molecule microarray, 635/667 nm fluorescence, primary screen (AID 1121).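 Note: score merges feature fluorescence read at 667 nm with its signal to noise.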 Particulars: higher = more signal.
For test [4], the target named is Carbonic anhydrase 2 (Homo sapiens) (UniProt P00918). As to the kind of experiment: compounds binding carbonic anhydrase 2 – biochemical, small-molecule microarray, Alexa647-labelled CAII, profiling panel (AID 1122). Particulars: CAII-A647 binding fluorescence, higher = more signal.
A short description of test [5]: COS7 lysate on small-molecule microarray, probe aHis, 635 nm (AID 1123).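 Note: z-score combines 667nm fluorescence intensity with signal-to-noise per printed compound spot.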 Particulars: COS7 cell lysate, fluorescence, higher = more signal.
Test [6] in a line: probe aLAP1 signal on lysate-treated microarray – cell lysate, small-molecule microarray, COS7 lysate, primary screen (AID 1124).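 Note: lysate comes from COS7 cells expressing LAP1 and is applied at 0.3 µg/mL; score merges spot fluorescence near 667 nm with signal-to-noise over triplicate slides.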 Particulars: probe aLAP1, fluorescence, higher = more signal.
For the next test, the system named is Sam68 (KHDRBS1). As to the kind of experiment: compounds binding KHDRBS1 protein – biochemical, small-molecule microarray, 635 nm fluorescence, primary screen (AID 1125).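 Note: score merges 667 nm channel intensity with signal to noise over triplicate slides.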 Particulars: higher = more signal.
For test [7], the system named is Chordin-like protein 2 (CHRDL2). As to the kind of experiment: compounds binding chordin-like 2 – biochemical, small-molecule microarray, 635 nm fluorescence, primary screen (AID 1126).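 Note: printed compound slides probed with Chrdl2 protein at 4 µg/mL for 1 h at 4 C; score merges 667 nm emission intensity with signal to noise over three replicate slides.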 Particulars: fluorescence 635 nm, higher = more signal.
Test [8] concerns the target Concanavalin-A (Canavalia ensiformis) (UniProt P02866). Briefly: compounds binding concanavalin A lectin – biochemical, small-molecule microarray, Alexa647 label, 635 nm, artefact control for SMM control protein annotation, primary screen (AID 1127).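 Note: z combines 667 nm emission intensity with signal-to-noise across three replicate slides.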 Particulars: ConA-A647 binding fluorescence, higher = more signal.

In PubChem BioAssay one finds composite z-score and composite Z-score data, which are given here for twelve compounds.

Active and inactive are the calls of the source.

Chain of Albumin (Bos taurus) (P02769 whole entry, looked up): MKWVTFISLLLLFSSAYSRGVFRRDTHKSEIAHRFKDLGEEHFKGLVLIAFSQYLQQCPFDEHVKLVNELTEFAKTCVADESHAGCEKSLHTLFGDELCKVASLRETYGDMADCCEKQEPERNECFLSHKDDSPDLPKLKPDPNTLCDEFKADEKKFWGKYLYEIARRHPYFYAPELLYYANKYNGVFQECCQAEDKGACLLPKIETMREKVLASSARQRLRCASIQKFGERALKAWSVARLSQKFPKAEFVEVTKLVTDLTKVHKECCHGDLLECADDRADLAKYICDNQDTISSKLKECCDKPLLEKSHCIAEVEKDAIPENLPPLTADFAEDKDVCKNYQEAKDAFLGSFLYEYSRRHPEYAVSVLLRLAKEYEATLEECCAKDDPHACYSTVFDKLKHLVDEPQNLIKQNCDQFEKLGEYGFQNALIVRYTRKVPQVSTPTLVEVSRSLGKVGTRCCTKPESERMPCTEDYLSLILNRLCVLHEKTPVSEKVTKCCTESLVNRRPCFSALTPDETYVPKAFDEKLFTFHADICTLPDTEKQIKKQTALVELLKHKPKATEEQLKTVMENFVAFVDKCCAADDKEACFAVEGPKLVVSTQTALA
Chain of Concanavalin-A (Canavalia ensiformis) (P02866 whole entry, looked up): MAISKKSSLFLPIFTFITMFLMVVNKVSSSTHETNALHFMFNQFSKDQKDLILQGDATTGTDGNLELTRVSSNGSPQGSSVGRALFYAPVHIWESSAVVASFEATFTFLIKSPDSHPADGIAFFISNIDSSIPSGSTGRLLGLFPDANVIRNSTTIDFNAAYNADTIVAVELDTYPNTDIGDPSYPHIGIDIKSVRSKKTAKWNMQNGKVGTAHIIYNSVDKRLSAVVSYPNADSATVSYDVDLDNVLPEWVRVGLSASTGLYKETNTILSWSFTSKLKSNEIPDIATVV

In the case of `C=CC[C@]1(C(=O)N2CCOCC2)N=C(c2ccc(OCCCO)cc2)O[C@H]1c1ccccc1`, the composite z-score with Albumin (Bos taurus) was 0.758; in test [2], 0.0225; in [3] it was -0.0906; in test [4], 0.785; in test [5], 3.15; in test [6] it was 0.446. In addition, the composite z-score with Sam68 (KHDRBS1) is 0.618; in test [7], -0.0547; in [8] it was 1.09. Besides, the composite Z-score in test [1] was -0.128 (inactive).
As for `COC(=O)[C@@]1(Cc2ccc(OC)cc2)[C@H]2c3cc(C(=O)N4CCCC4)n(CCc4c[nH]c5cc(F)ccc45)c3C[C@H]2CN1C(=O)c1ccccc1`, the composite z-score is 0.957 with Albumin (Bos taurus); 0.127 in test [2]; 0.0064 in [3]; 0.714 in [4]; 3.24 in test [5]; 0.959 in test [6]. Also, the composite z-score in the test with Sam68 (KHDRBS1) is 1.29; in test [7] it was -0.703; in test [8], 0.871. For the same compound, in test [1], the composite Z-score is -0.0378 (inactive).
`C=CCOC(=O)[C@H]1[C@@H]2C(=O)O[C@@H](c3ccccc3)[C@@H](c3ccccc3)N2[C@@H](c2ccc(OCCOC(=O)[C@@H]3C[C@@H]4C(=O)N5CCC[C@H]5C(=O)N4[C@@H]3c3ccc(O)cc3)cc2)[C@]12C(=O)Nc1ccccc12`: the composite z-score is -0.854 with Albumin (Bos taurus); 0.299 in test [2]; -0.104 in [3]; 0.268 in test [4]; 1.36 in test [5]; 0.261 in [6]. For the same compound, the composite z-score in the test on Sam68 (KHDRBS1) turned out to be 1.33; in [7], 1.03; in test [8] it was 0.93. Besides, the composite Z-score in [1] is 0.0088 (inactive).
Consider `Cc1ccc(S[C@]2(C(=O)NCc3ccccc3)CC(=O)N(Cc3ccccc3)[C@@H]2c2ccc(CO)cc2)cc1`, for which the composite z-score in the test with Albumin (Bos taurus) was -0.398; in test [2] it was -0.25; in test [3], -0.149; in [4] it was 0.654; in test [5] it was 1.86; in test [6], 0.569. In addition, the composite z-score is 0.176 in the test on Sam68 (KHDRBS1), -0.525 in test [7] and 0.423 in [8]. Besides, in [1], the composite Z-score is 0.115 (inactive).
In the case of `CCCCC=C[C@@H](NC(=O)c1cccs1)c1ccccc1`, the composite z-score with Albumin (Bos taurus) was 0.84; in test [2], 0.0435; in test [3], -0.0116; in test [4] it was 0.251; in test [5] it was 1.35; in test [6], 0.369. In addition, the composite z-score was 0.839 with Sam68 (KHDRBS1), -0.406 in test [7] and 0.499 in [8]. The composite Z-score in test [1] was -0.544 (inactive).
On to `CCCCCCCCCCC(O)C1C=CC2C(=O)N(Cc3ccccc3)C(=O)C2N1n1cnnc1` (stereo not given), for which the composite z-score came out at 0.834 with Albumin (Bos taurus); 0.435 in [2]; 0.0605 in test [3]; 0.485 in test [4]; 1.1 in [5]; 0.687 in test [6]. Besides, the composite z-score in the test with Sam68 (KHDRBS1) is 1.11; in test [7], -0.686; in [8], 1.04. The composite Z-score in test [1] was 0.797 (inactive).
Consider `COc1ccc(CCNC(=O)[C@@]2(c3ccc([N+](=O)[O-])cc3)CC(=O)N(CC34CC5CC(CC(C5)C3)C4)[C@@H]2c2ccc(CO)cc2)cc1`, for which the composite z-score with Albumin (Bos taurus) is -0.191; in [2], 0.0494; in test [3], -0.0617; in [4] it was 0.18; in test [5], 1.11; in test [6], -0.291. The composite z-score worked out at 1.09 in the test with Sam68 (KHDRBS1), 0.647 in [7] and 1.12 in test [8]. Besides, the composite Z-score in test [1] is 0.22 (inactive).
Regarding `O=C1C=CC(=O)[C@@H]2CC(COc3ccccc3)=C3[C@@H](CCc4ccccc4)OB(O)C[C@@H]3[C@H]12`, the composite z-score with Albumin (Bos taurus) was -0.182; in test [2] it was -0.0647; in [3], -0.219; in test [4], -0.0292; in test [5] it was 0.113; in [6], -0.17. Further, the figures for the composite z-score (with Sam68 (KHDRBS1); in test [7]; in test [8]) were 0.359, 0.299 and 0.238, respectively. Further, in test [1], the composite Z-score was 0.155 (inactive).
Consider `[N-]=[N+]=NCc1ccccc1C[C@]1(C(=O)O)N=C(c2ccc(OCCCO)cc2)O[C@H]1c1ccccc1CN=[N+]=[N-]`, for which the composite z-score with Albumin (Bos taurus) was 0.938; in [2] it was -0.027; in test [3], -0.011; in [4], 0.696; in test [5] it was 2.7; in test [6], 0.513. The results for the composite z-score (with Sam68 (KHDRBS1); in [7]; in [8]) were 1.34, -0.69 and 1.17, respectively. In addition, in [1], the composite Z-score was -0.313 (inactive).
Consider `O=C1OCC=C[C@H]2OC34C=CCN(c5ccc6ccccc6c5)C(=O)[C@H]3N(CCCO)C(=O)[C@@H]4[C@@H]12` (stereo not given in full), for which the composite z-score with Albumin (Bos taurus) was 0.314; in [2], -0.256; in [3], -0.07; in test [4], 0.709; in test [5], -0.559; in test [6] it was 1.26. Moreover, the composite z-score in the test with Sam68 (KHDRBS1) was -1.39; in test [7], -0.824; in [8], -0.223. In addition, the composite Z-score in [1] is 0.102 (inactive).
For `O=C(OCCF)C1=CCC(c2cccc(Cl)c2)O1` (stereo not given), the composite z-score with Albumin (Bos taurus) was 0.374; in [2] it was -0.191; in test [3] it was -0.199; in test [4] it was 0.593; in [5], 0.751; in test [6], 0.142. The figures for the composite z-score (with Sam68 (KHDRBS1); in [7]; in test [8]) were 0.748, -0.165 and 0.532, respectively. Also, the composite Z-score in test [1] is 0.13 (inactive).
As for `COCCOC(=O)N1C(=O)[C@@]2(c3cc(C#CC4=CCCCC4)ccc31)[C@H](C(=O)N1CCc3cc(OC)c(OC)cc3C1)[C@H]1C(=O)O[C@H](c3ccccc3)[C@H](c3ccccc3)N1[C@@H]2c1ccccc1OCCO`, the composite z-score with Albumin (Bos taurus) was -0.092; in test [2] it was -0.068; in [3], -0.118; in test [4] it was -0.0205; in test [5] it was -0.0785; in test [6] it was 0.498. Besides, the composite z-score came to 0.6 in the test on Sam68 (KHDRBS1), 1.03 in test [7] and 1.07 in test [8]. Besides, the composite Z-score in test [1] was -0.243 (inactive).
